# Test results as given in PubChem BioAssay (NCATS).
# “And” between values parts separate entries of the source, which are not always exact repeats. Equal values may be shown once. Inconclusive results are not listed. A call without a number means that no potency is given here. The source made the active and inactive calls. Calls follow the shape of the dose curve; as a rule, active = well fitted inhibition curve with a large enough effect; inconclusive = small, poorly fitted or top-dose-only effect; inactive = flat fitted curve, though single readings scatter.
# What was measured:
# [1] = system: CRL-7250; experiment: Cytotoxic Profiling of Annotated Libraries Using Quantitative High-Throughput Screening (AID 1296008); conditions: Five cell lines viability, CellTiter-Glo ATP luminescence, 48-72 h; max response: stronger effect = lower value; also: potency is read from the fitted curve at half-maximal effect
# Procedure, shortened: (§1)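 Cytotoxicity was measured as CellTiter-Glo ATP luminescence, read after 10 min at room temperature. Compound treatment of the cells lasted 48 or 72 hr at 37 degrees Celsius in a qHTS format.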
# [2] = system: HEK293; experiment: as above; conditions: Five cell lines viability, CellTiter-Glo ATP luminescence, 48-72 h; max response: stronger effect = lower value
# Procedure, shortened: as §1
# [3] = system: HaCat; experiment: as above; conditions: Five cell lines viability, CellTiter-Glo ATP luminescence, 48-72 h; max response: stronger effect = lower value
# Procedure, shortened: as §1
# [4] = system: KB-3-1; experiment: as above; conditions: Five cell lines viability, CellTiter-Glo ATP luminescence, 48-72 h; max response: stronger effect = lower value
# Procedure, shortened: as §1
# [5] = system: NIH3T3; experiment: as above; conditions: Five cell lines viability, CellTiter-Glo ATP luminescence, 48-72 h; max response: stronger effect = lower value
# Procedure, shortened: as §1
# [6] = system: HACAT; experiment: qHTS assay to identify novel small-molecules to repurpose for Merkel cell carcinoma treatment (AID 1296009); conditions: MCC and control cell lines, CellTiter-Glo viability, 72 h
# Procedure, shortened: (§2)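 Cell viability measured by CellTiter-Glo following 72 hr compound treatment at 37 degree celsius, with NPC and MIPE libraries tested in 8- and 11-point concentration series.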
# [7] = system: MCC-13; experiment: as above; conditions: MCC and control cell lines, CellTiter-Glo viability, 72 h; series mostly up to 46 µM
# Procedure, shortened: as §2
# [8] = system: MKL-1; experiment: as above; conditions: MCC and control cell lines, CellTiter-Glo viability, 72 h; series mostly up to 46 µM
# Procedure, shortened: as §2
# [9] = system: MKL-2; experiment: as above; conditions: MCC and control cell lines, CellTiter-Glo viability, 72 h; series mostly up to 46 µM
# Procedure, shortened: as §2
# [10] = system: PAD; experiment: qHTS profiling for inhibitors of Plasmodium falciparum proliferation (AID 504749); conditions: P. falciparum in erythrocytes, SYBR Green DNA, 72 h; series mostly up to 28.7 µM
# Procedure, shortened: (§3)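 In a 72 h erythrocytic culture (37 C, humidified, 5% CO2) at 2.5% hematocrit and 0.3% starting parasitemia, compounds were tested; SYBR Green I in detergent lysis buffer stained parasite DNA overnight.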
# [11] = system: PC15; experiment: as above; conditions: P. falciparum in erythrocytes, SYBR Green DNA, 72 h; series mostly up to 28.7 µM
# Procedure, shortened: as §3
# [12] = system: PC26; experiment: as above; conditions: P. falciparum in erythrocytes, SYBR Green DNA, 72 h; series mostly up to 28.7 µM
# Procedure, shortened: as §3
# [13] = system: PC49; experiment: as above; conditions: P. falciparum in erythrocytes, SYBR Green DNA, 72 h; series mostly up to 28.7 µM
# Procedure, shortened: as §3
# [14] = system: SC27B; experiment: as above; conditions: P. falciparum in erythrocytes, SYBR Green DNA, 72 h; series mostly up to 28.7 µM
# Procedure, shortened: as §3
# [15] = system: TAB109; experiment: as above; conditions: P. falciparum in erythrocytes, SYBR Green DNA, 72 h; series mostly up to 28.7 µM
# Procedure, shortened: as §3
# [16] = system: TAB113; experiment: as above; conditions: P. falciparum in erythrocytes, SYBR Green DNA, 72 h; series mostly up to 28.7 µM
# Procedure, shortened: as §3
# [17] = system: TAB165; experiment: as above; conditions: P. falciparum in erythrocytes, SYBR Green DNA, 72 h; series mostly up to 28.7 µM
# Procedure, shortened: as §3
# [18] = system: W2; experiment: as above; conditions: P. falciparum in erythrocytes, SYBR Green DNA, 72 h; series mostly up to 28.7 µM
# Procedure, shortened: as §3
# [19] = system: MCC-26; experiment: qHTS assay to identify novel small-molecules to repurpose for Merkel cell carcinoma treatment (AID 1296009); conditions: MCC and control cell lines, CellTiter-Glo viability, 72 h; series mostly up to 46 µM
# Procedure, shortened: as §2
# [20] = system: HEK293T; experiment: as above; conditions: MCC and control cell lines, CellTiter-Glo viability, 72 h; at 44.8 µM (top of the series)
# Procedure, shortened: as §2
# [21] = at 44.8 µM (top of the series) unless noted
# Also: nearly all actives have a fitted effect of over 60% in size.
smiles,measurement,setting,value
Cc1csc(NC(=O)c2sc3nc4c(c(C(F)(F)F)c3c2N)CCC4)n1,max response,[1],-0.546% (inactive) and -0.36% (inactive)
same,max response,[2],-22.1% (inactive)
same,max response,[3],-0.44% (inactive)
same,outcome,[3],inactive
same,max response,[4],1.14% (inactive) and -9.3% (inactive)
same,max response,[5],-3.35% (inactive) and -3.51% (inactive)
same,outcome,[6]; [21],inactive
same,Potency,[7],inactive
same,Potency,[8],inactive
same,Potency,[9],inactive
NCCCC(N)(C(=O)O)C(F)F (centres undefined),Potency,[10],inactive
same,Potency,[11],inactive
same,Potency,[12],inactive
same,Potency,[13],inactive
same,Potency,[14],inactive
same,Potency,[15],inactive
same,Potency,[16],inactive
same,Potency,[17],inactive
same,Potency,[18],inactive
same,max response,[1],-1.33% (inactive) and -4.78% (inactive)
same,max response,[2],-1.85% (inactive) and -25.2% (inactive)
same,max response,[3],-8.41% (inactive)
same,outcome,[3],inactive
same,max response,[4],-4.94% (inactive) and 7.79% (inactive)
same,max response,[5],-17.4% (inactive)
same,outcome,[6]; [21],inactive
same,Potency,[7],inactive
same,Potency,[19],inactive
same,Potency,[8],inactive
same,Potency,[9],inactive
NC(=O)c1ccc(I)c([N+](=O)[O-])c1,max response,[1],1.49% (inactive)
same,outcome,[2],inactive
same,outcome,[3],inactive
same,max response,[4],7.82% (inactive)
same,max response,[5],-1.58% (inactive)
same,outcome,[6]; [21],inactive
same,outcome,[20],inactive
same,Potency,[7],inactive
same,Potency,[19],inactive
same,Potency,[8],inactive
same,Potency,[9],inactive
CCOc1cc(C(=O)Nc2ccc(Cl)c(-c3nc4ccccc4[nH]3)c2)cc(OCC)c1OCC,outcome,[1],inactive
same,Potency,[2],16.6 µM (active)
same,max response,[3],1.32% (inactive) and 3.52% (inactive)
same,max response,[4],-16% (inactive) and -9.64% (inactive)
same,max response,[5],-3.49% (inactive)
same,outcome,[5],inactive
same,Potency,[7],inactive
same,Potency,[8],inactive
O=c1[nH]cnc2[nH]ncc12,Potency,[10],inactive
same,Potency,[11],inactive
same,Potency,[12],inactive
same,Potency,[13],inactive
same,Potency,[14],inactive
same,Potency,[15],inactive
same,Potency,[16],inactive
same,Potency,[17],inactive
same,Potency,[18],inactive
same,max response,[1],2.71% (inactive) and -1.4% (inactive)
same,max response,[2],-10.4% (inactive)
same,max response,[3],0.897% (inactive)
same,outcome,[3],inactive
same,max response,[4],2.11% (inactive) and 5.17% (inactive)
same,max response,[5],4.86% (inactive) and -3.07% (inactive)
same,outcome,[6]; [21],inactive
same,Potency,[7],inactive
same,Potency,[19],inactive
same,Potency,[8],inactive
same,Potency,[9],inactive
C[C@]12CC[C@H](O)CC1=CC[C@@H]1[C@H]2CC[C@]2(C)C(c3cccnc3)=CC[C@H]12,outcome,[1],inactive
same,max response,[2],-4.02% (inactive)
same,outcome,[3],inactive
same,max response,[4],-14.4% (inactive)
same,max response,[5],0.502% (inactive)
same,outcome,[6]; [21],inactive [at 17.4 µM]
same,Potency,[7],inactive
same,Potency,[8],inactive
same,Potency,[9],inactive
Nc1ccc(S(=O)(=O)Nc2ccnn2-c2ccccc2)cc1,Potency,[10],inactive
same,Potency,[11],inactive
same,Potency,[12],inactive
same,Potency,[13],inactive
same,Potency,[14],inactive
same,Potency,[15],inactive
same,Potency,[16],inactive
same,Potency,[17],inactive
same,Potency,[18],inactive
same,outcome,[1],inactive
same,max response,[2],-2.4% (inactive) and -5.26% (inactive)
same,outcome,[3],inactive
same,max response,[4],-3.13% (inactive) and 3.95% (inactive)
same,max response,[5],4.45% (inactive) and 3.04% (inactive)
same,outcome,[6]; at 17.4 µM (top of the series),inactive
same,outcome,[6]; at 44.8 µM (top of the series),inactive
same,Potency,[7],inactive
same,Potency,[19],inactive
same,Potency,[8],inactive
same,Potency,[9],inactive
COc1ccc(-c2c(-c3ccc(O)cc3O)n[nH]c2C)cc1,Potency,[1],30.3 µM (active)
same,Potency,[2],27 µM (active)
same,outcome,[3],inactive; activator
same,max response,[4],-14.6% (inactive)
same,max response,[5],-24.1% (inactive)
same,outcome,[6]; [21],inactive; activator [at 92 µM]
same,Potency,[7],inactive
same,Potency,[19],inactive
same,Potency,[8],inactive
same,Potency,[9],inactive
O=C(c1cc(Cc2n[nH]c(=O)c3ccccc23)ccc1F)N1CCN(C(=O)C2CC2)CC1,Potency,[1],9.35 µM (active)
same,max response,[2],-77.6% (inactive)
same,max response,[3],-1.1% (inactive)
same,max response,[4],-21.2% (inactive) and -8.64% (inactive)
same,max response,[5],-27.5% (inactive) and -49.1% (inactive)
same,Potency,[7],inactive
same,Potency,[19],inactive
same,Potency,[8],inactive
CC(C)(C)NCC(O)c1ccc(O)c(CO)c1 (centres undefined),max response,[1],-2.87% (inactive) and 2.98% (inactive)
same,max response,[2],-5.93% (inactive) and 0.072% (inactive)
same,outcome,[3],inactive
same,max response,[4],-0.699% (inactive)
same,outcome,[5],inactive
same,outcome,[6]; [21],inactive
same,Potency,[7],inactive
same,Potency,[19],inactive
same,Potency,[8],inactive
same,Potency,[9],inactive
COc1ccc(-c2oc3cc(OC)ccc3c2C(=O)c2ccc(C#N)cc2)cc1,outcome,[1],inactive
same,outcome,[2],inactive
same,outcome,[3],inactive
same,outcome,[4],inactive
same,outcome,[5],inactive
same,outcome,[6]; [21],inactive
same,outcome,[20],inactive
same,Potency,[7],inactive
same,Potency,[8],inactive
CCOc1cc(C=C2C(=O)N(c3ccccc3)N=C2C)cc(Cl)c1OCC(=O)OC,max response,[1],3.6% (inactive)
same,max response,[2],0.832% (inactive)
same,outcome,[3],inactive
same,max response,[4],4.4% (inactive)
same,max response,[5],-3.61% (inactive)
same,outcome,[6]; [21],inactive
same,Potency,[7],inactive
same,Potency,[8],inactive
same,Potency,[9],inactive
